The results in this text go back to PubChem BioAssay (EPA / NIEHS).

Assay [1] in a line: LTEA_HepaRG_LDH_cytotoxicity: Cytotoxicity Assessment in the Life Technologies and Expression Analysis (LTEA) Assay (AID 2283563).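 On AC50: LDH activity released into spent culture medium as a marker of cell death.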 A digest of the protocol: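 Human HepaRG hepatic cells are treated with test chemicals for 48 h at up to 100 uM in 0.5% DMSO. Cytotoxicity is scored from medium LDH against the vehicle control.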
Assay [2] in a line: ATG_XTT_Cytotoxicity: Cytotoxicity Assessment in the Attagene TRANS-FACTORIAL HepG2 Assay (AID 2283584).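 On AC50: XTT signal for cell number as viability in transfected HepG2 cells; cells exposed to compound for 24 h before reading; active means loss of viability signal versus DMSO baseline.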 A digest of the protocol: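 Transfect HepG2 with GAL4-UAS reporter units, dose compound, incubate 24 h, then measure viable cell number by XTT. Fit concentration response against DMSO baseline.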
Assay [3] is described as follows: Tanguay_ZF_120hpf_MORT_legacy: (Legacy) Oregon State University Tanguay Lab 120 Hour Post-fertilization zebrafish Assay for Mortality (AID 2283633).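 On AC50: fitted as increase in binary mortality versus DMSO negative control.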 A digest of the protocol:
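Mortality endpoint from a multiplexed whole-embryo zebrafish screen. Dechorionated wild-type embryos received compound at 6 hpf and remained under static exposure at 28C until 120 hpf, with death noted as a present/absent call.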

A short description of assay [4]: Tanguay_ZF_120hpf_YSE_legacy: (Legacy) Oregon State University Tanguay Lab 120 Hour Post-fertilization zebrafish Assay for Yolk Sac Edema (AID 2283634). The essentials: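 Readout: presence or absence of yolk sac edema at 120 hpf, fitted upward against DMSO controls. Exposure ran statically from 6 hpf in dechorionated embryos kept at 28C.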
The nature of assay [5]: Tanguay_ZF_120hpf_AXIS_legacy: (Legacy) Oregon State University Tanguay Lab 120 Hour Post-fertilization zebrafish Assay for Body Axis Malformation (AID 2283635). A digest of the protocol:
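Static 6–120 hpf chemical exposure of dechorionated wild-type 5D zebrafish, one per well at 28C; morphology endpoint scored binary at 120 hpf relative to DMSO control.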

A short description of assay [6]: Tanguay_ZF_120hpf_EYE_legacy: (Legacy) Oregon State University Tanguay Lab 120 Hour Post-fertilization zebrafish Assay for Eye Malformation (AID 2283636).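 Further: binary presence or absence of eye malformation scored by brightfield in 120 hpf larvae.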 The essentials: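 Binary brightfield scoring of eye defects at 120 hpf after static exposure from 6 hpf of single pronase-dechorionated wild-type embryos (28C, 0.64% DMSO). Non-mortality endpoints omitted where embryos died; fit vs DMSO.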

Assay [7] can be described thus: Tanguay_ZF_120hpf_SNOU_legacy: (Legacy) Oregon State University Tanguay Lab 120 Hour Post-fertilization zebrafish Assay for Snout Malformation (AID 2283637). The essentials:
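Binary snout-malformation call at 120 hpf in wild-type 5D embryos, chorion removed by pronase, under static exposure from 6 hpf at 28C (0.64% DMSO). Embryos dying by 24 or 120 hpf excluded.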

The nature of assay [8]: Tanguay_ZF_120hpf_OTIC_legacy: (Legacy) Oregon State University Tanguay Lab 120 Hour Post-fertilization zebrafish Assay for Otic Vesicle Malformation (AID 2283639). The essentials:
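Statically exposed wild-type 5D zebrafish embryos, kept sealed and dark at 28C through 120 hours post fertilization, were examined by brightfield microscopy for otic vesicle defects. Responses were recorded as present or absent and analysed relative to DMSO.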

A short description of assay [9]: Tanguay_ZF_120hpf_PE_legacy: (Legacy) Oregon State University Tanguay Lab 120 Hour Post-fertilization zebrafish Assay for Pericardial Edema (AID 2283640). The essentials: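 Read-out is the presence or absence of pericardial edema at 120 hpf under brightfield, with gain of signal fitted against DMSO controls. Larvae (5D wild-type) were statically exposed at 28C with 0.64% final DMSO.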

Assay [10] can be described thus: Tanguay_ZF_120hpf_SOMI_legacy: (Legacy) Oregon State University Tanguay Lab 120 Hour Post-fertilization zebrafish Assay for Somite Malformation (AID 2283647). A digest of the protocol: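 5D WT zebrafish; chorion removed 4 hpf; 1 embryo/well from 6 hpf; static exposure to 120 hpf, 28C, 0.64% DMSO final. Endpoint: somite malformation, binary, brightfield. Mortality excluded.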

A short description of assay [11]: Tanguay_ZF_120hpf_JAW_legacy: (Legacy) Oregon State University Tanguay Lab 120 Hour Post-fertilization zebrafish Assay for Jaw Malformation (AID 2283638). A digest of the protocol:
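Static waterborne exposure of dechorionated wild-type (Tropical 5D) zebrafish from 6 to 120 hpf at 28C, 0.64% DMSO vehicle; 5uM trimethyltin chloride served as positive control. Jaw morphology recorded as binary at 120 hpf.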

Assay [12] is described as follows: Tanguay_ZF_120hpf_BRAI_legacy: (Legacy) Oregon State University Tanguay Lab 120 Hour Post-fertilization zebrafish Assay for Brain Malformation (AID 2283641). The essentials: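 Brain malformation in Tropical 5D zebrafish was recorded as a binary endpoint after static compound exposure from early development to 120 hpf at 28C. Activity was analysed against DMSO as negative control.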

Assay [13] is described as follows: TOX21_p53_BLA_p2_viability: Viability Assessment in the Tox21 HCT-116 p53 Agonism Beta-lactamase Assay, Phase 2 (AID 2283591).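 Further: compound exposure lasted 16 h at 37 °C; actives lower the ATP signal meaning cytotoxicity.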 A digest of the protocol: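 Cytotoxicity readout: CellTiter-Glo ATP luminescence, 30 min at room temperature, after the beta-lactamase read. Cells were HCT116 exposed 16 h at 37C to compounds pin-transferred at 217-fold dilution from DMSO stocks.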

Assay [14] concerns the target Cellular tumor antigen p53 (Homo sapiens) (UniProt P04637). The experiment in a line: TOX21_p53_BLA_p2_ratio: Tox21 HCT-116 p53 Agonism Beta-lactamase Assay, Ratio, Phase 2 (AID 2283592). The essentials:
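Cleaved-to-uncleaved substrate ratio (460 vs 530 nm) measured in HCT116 cells with an inducible beta-lactamase reporter linked to p53 activity. Compounds incubated 16 h at 37C before 2 h room-temperature CCF4-AM loading.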

Assay [15] can be described thus: TOX21_p53_BLA_p3_viability: Viability Assessment in the Tox21 HCT-116 p53 Agonism Beta-lactamase Assay, Phase 3 (AID 2283593).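 Further: cells exposed to compound for 16 h before reading.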 A digest of the protocol:
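Cellular ATP was quantified by CellTiter-Glo luminescence, read after 30 min at room temperature. Beforehand, HCT116 cells (4000/well) received compound 5 h post-seeding, 217-fold diluted from DMSO, then incubated 16 h at 37C.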

In assay [16] the target is Cellular tumor antigen p53 (Homo sapiens) (UniProt P04637). The experiment in a line: TOX21_p53_BLA_p3_ratio: Tox21 HCT-116 p53 Agonism Beta-lactamase Assay, Ratio, Phase 3 (AID 2283596). A digest of the protocol:
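Cells were seeded at 4000/well, rested 5 h at 37C, then dosed with DMSO compound solutions (217-fold dilution) for 16 h. CCF4-AM substrate was loaded for 2 h at room temperature, and the 460/530 nm emission ratio was fitted for gain of signal versus DMSO.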

Assay [17] can be described thus: TOX21_p53_BLA_p4_viability: Viability Assessment in the Tox21 HCT-116 p53 Agonism Beta-lactamase Assay, Phase 4 (AID 2283597).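 Further: hits lower the luminescence signal meaning cytotoxicity.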 A digest of the protocol:
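Viability is taken as cellular ATP: after 16 h compound exposure of HCT116 cells and a 2 h room-temperature CCF4-AM substrate step, CellTiter-Glo reagent is added and luminescence is measured 30 min later.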

Assay [18] deals with Cellular tumor antigen p53 (Homo sapiens) (UniProt P04637). Description: TOX21_p53_BLA_p5_ratio: Tox21 HCT-116 p53 Agonism Beta-lactamase Assay, Ratio, Phase 5 (AID 2283599). A digest of the protocol:
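Beta-lactamase reporter ratio (blue 460 nm over green 530 nm, 405 nm excitation) after 2 h CCF4-AM loading, in HCT-116 cells exposed 16 h at 37 C to compounds pinned at 217-fold dilution. Increases relative to DMSO baseline scored.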

Assay [19] in a line: TOX21_p53_BLA_p5_viability: Viability Assessment in the Tox21 HCT-116 p53 Agonism Beta-lactamase Assay, Phase 5 (AID 2283600). A digest of the protocol:
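Viability is taken from cellular ATP content, measured by luciferase luminescence in the same wells after the beta-lactamase ratio read. Cells are seeded at 4000 per well and exposed to DMSO-dissolved compounds, diluted 217-fold, for 16 h.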

For assay [20], the target named is Cellular tumor antigen p53 (Homo sapiens) (UniProt P04637). Description: TOX21_p53_BLA_p4_ratio: Tox21 HCT-116 p53 Agonism Beta-lactamase Assay, Ratio, Phase 4 (AID 2283601). The essentials:
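Signal is the blue/green (460nm/530nm) ratio of cleaved versus uncleaved CCF4-AM substrate, read after 2 h substrate loading. Cells were HCT116 carrying the p53-responsive beta-lactamase reporter, dosed 16 h at 37C, 5% CO2; CellTiter-Glo measured in parallel.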

Molecules are shown by their SMILES. Values joined by “and” are separate entries in the source; they are usually repeats but may differ in a detail not shown here. Identical values can stand only once. Records with an inconclusive call do not appear. More than one record can exist for a structure, and the calls need not agree. Active and inactive are the calls of the source. How the source made its calls: active means hit-call score of the fitted dose curve at least 0.9, where 1 is the maximum; inconclusive means response in the unintended direction; inactive means score below 0.9.

Sequence of Cellular tumor antigen p53 (Homo sapiens) (P04637 whole entry, looked up): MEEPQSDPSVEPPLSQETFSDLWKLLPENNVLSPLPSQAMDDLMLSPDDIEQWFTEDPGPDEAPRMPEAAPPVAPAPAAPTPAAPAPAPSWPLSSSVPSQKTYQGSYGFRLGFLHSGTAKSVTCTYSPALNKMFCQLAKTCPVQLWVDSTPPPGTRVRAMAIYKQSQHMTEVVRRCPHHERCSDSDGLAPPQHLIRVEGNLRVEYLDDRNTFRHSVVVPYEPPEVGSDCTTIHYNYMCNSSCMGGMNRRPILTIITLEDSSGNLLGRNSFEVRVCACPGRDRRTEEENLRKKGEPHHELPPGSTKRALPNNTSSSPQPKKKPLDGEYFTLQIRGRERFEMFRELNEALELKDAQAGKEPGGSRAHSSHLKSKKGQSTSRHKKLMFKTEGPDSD

What is called AC50 is the midpoint of the concentration-response curve, whichever way the signal moves. As for `CCCCCCCCCCCCc1ccccc1S(=O)(=O)O`, the AC50 in assay [1] was 77.7 µM (active); in assay [2], 156 µM (active). In addition, the compound was classed as inactive in assay [3], in [4], in assay [5], in assay [6], in assay [7] and in assay [8]. The result in assay [9] and in assay [10] was inactive.

With `CN1CCC[C@H]1c1cccnc1`, the call in assay [1], in assay [2], in assay [3], in assay [4], in assay [5] and in [6] was inactive. The result in [7], in assay [11], in [8], in [9], in assay [12] and in assay [10] was inactive.

Take `CC(O)CO` (centres undefined): the call in assay [13], in [14], in assay [15], in assay [16], in assay [17] and in [18] was inactive. For the same compound, the outcome in assay [19], in assay [20], in assay [3], in [4], in [5] and in [6] was inactive. Also, the compound was called inactive in assay [7], in assay [8], in assay [9], in assay [12] and in assay [10].

With `Cc1ccc(S(=O)(=O)O)c(C)c1`, the compound was classed as inactive in assay [2], in assay [14], in assay [15], in assay [16], in [17] and in assay [18]. In addition, the compound was called inactive in assay [19] and in [20].

With `CCCCCCCCCCCCCC[N+](C)(C)C`, the AC50 in assay [2] was 36.8 µM (active); in assay [13] it was 49.1 µM (active) and 13.3 µM (active) and 33.7 µM (active); in assay [14], 43.8 µM (active) and 11.3 µM (active); in assay [15], 37.5 µM (active); in assay [16], 39.8 µM (active) and 14.6 µM (active); in assay [17] it was 52.4 µM (active) and 13.2 µM (active) and 35.4 µM (active). Moreover, the AC50 is 31.2 µM (active) and 16.1 µM (active) in assay [18]; 76.6 µM (active) and 45.3 µM (active) in assay [19]; 63.8 µM (active) and 26.6 µM (active) and 23.1 µM (active) in [20]. Further, the compound was classed as inactive in assay [2], in assay [14], in assay [15], in assay [16], in assay [18] and in [19].

`CC(O)C(=O)O` (centres undefined): the result in [2], in [14], in assay [16], in [18] and in assay [20] was inactive.

As for `O=C1OC2(c3ccccc31)c1cc(Br)c(O)c(Br)c1Oc1c2cc(Br)c(O)c1Br`, the compound was called inactive in assay [2], in assay [13], in [15], in [17] and in assay [19].

For the compound `CC(C)(C)c1cc(C(C)(C)C)c(O)c(C(C)(C)C)c1`, the compound was classed as inactive in assay [1], in assay [13], in assay [14], in assay [15], in assay [16] and in [17]. In addition, the result in [18], in [19], in assay [3], in assay [4], in assay [5] and in [6] was inactive. For the same compound, the compound was called inactive in assay [7], in assay [11], in [9] and in assay [12].

Regarding `NC(=O)N1C(=O)C(C(=O)c2cc(Cl)cs2)c2cc(F)c(Cl)cc21` (centres undefined), the AC50 was 15.8 µM (active) in assay [1]; 2.59 µM (active) in [16]; 7.17 µM (active) in assay [18]; 14 µM (active) in [20]; 1.44 µM (active) in assay [3]. In addition, the result in assay [13], in [14], in assay [15], in [17], in [19] and in assay [4] was inactive. In addition, the call in assay [5], in assay [6], in [7], in assay [11], in assay [8] and in assay [9] was inactive. The outcome in assay [12] and in assay [10] was inactive.

On to `NC(=O)N(O)[C@@H]1C=C[C@H](Oc2cccc(Oc3ccc(F)cc3)c2)C1`, for which the AC50 was 73.5 µM (active) in [1], 66.5 µM (active) in assay [14], 84.2 µM (active) in assay [17] and 74.5 µM (active) in assay [20]. The call in [13], in assay [15], in [16], in assay [18], in assay [3] and in assay [4] was inactive. Further, the compound was called inactive in [5], in [6], in assay [7], in assay [11], in assay [9] and in assay [12]. In addition, in [10], the outcome was inactive.
